Among all 39,000 compounds or so, about 1,500 (3.8%) were called active. This excerpt belongs to a sample that is enriched for actives.
Test system: HSkMC (human skeletal muscle cells)
Test: cytotoxicity call (relative viability < 0.9)
Conditions: 10 µM

| SMILES | cytotoxicity call |
| --- | --- |
| C[C@H]1CCCCO[C@H](CN(C)C(=O)c2ccccc2)[C@@H](C)CN([C@@H](C)CO)C(=O)c2cc(NC(=O)Nc3ccc4c(c3)OCO4)ccc2O1 | inactive |
| CC(=O)N(C)C[C@@H]1Oc2ncc(C#CC(C)(C)O)cc2C(=O)N([C@@H](C)CO)C[C@H]1C | inactive |
| C[C@@H]1CN([C@@H](C)CO)C(=O)c2cc(NC(=O)Nc3ccc(C(F)(F)F)cc3)ccc2O[C@@H]1CN(C)S(=O)(=O)c1ccc(Cl)cc1 | active |
| COc1ccc(NC(=O)Nc2ccc3c(c2)C(=O)N([C@H](C)CO)C[C@H](C)[C@H](CN(C)S(=O)(=O)c2cccs2)OCCCC[C@H](C)O3)cc1 | inactive |
| C[C@H](CO)N1C[C@H](C)[C@H](CN(C)Cc2ccc(Cl)c(Cl)c2)Oc2ccc(NC(=O)Cc3cn(C)c4ccccc34)cc2CC1=O | inactive |
| COc1ccc2c3c([nH]c2c1)[C@H](CO)N(Cc1ccccc1)C[C@]13CCN(CC1)C(=O)Nc1cccc(c1)F | inactive |
| C[C@H]1CN([C@@H](C)CO)C(=O)c2c(c3ccccc3n2C)-c2ccccc2CO[C@@H]1CN(C)Cc1cccc2c1OCCCO2 | inactive |
| COc1ccc(NC(=O)Nc2ccc3c(c2)C(=O)N([C@@H](C)CO)C[C@H](C)[C@H](CN(C)C(=O)Nc2cccc4ccccc24)O3)cc1 | inactive |
| COCCNC(=O)C[C@@H]1CC[C@H]2[C@@H](COC[C@@H](O)CN2C(=O)Nc2ccc3c(c2)OCO3)O1 | inactive |
| C[C@@H]1CN([C@H](C)CO)C(=O)c2cc(NC(=O)Nc3ccc(C(F)(F)F)cc3)ccc2O[C@@H]1CN(C)Cc1ccc2c(c1)OCO2 | inactive |
| C[C@@H]1CN([C@H](C)CO)C(=O)c2cc(NC(=O)Nc3ccc4c(c3)OCO4)ccc2O[C@H]1CN(C)Cc1ccc(C(F)(F)F)cc1 | inactive |
| C[C@@H]1CCCCO[C@H](CN(C)Cc2ccccc2)[C@H](C)CN([C@@H](C)CO)C(=O)c2cc(NC(=O)c3ccccc3)ccc2O1 | inactive |
| CCOC(=O)c1cn2cn[nH]c2nc1=O | inactive |
| C[C@@H]1CN([C@H](C)CO)C(=O)c2cccc(NC(=O)C3CCCCC3)c2O[C@@H]1CN(C)C(=O)Nc1ccc(C(F)(F)F)cc1 | inactive |
| C[C@@H]1CN([C@H](C)CO)C(=O)Cc2cc(NC(=O)C3CCCCC3)ccc2O[C@@H]1CN(C)Cc1ccc(Oc2ccccc2)cc1 | active |
| C[C@H]1CN([C@@H](C)CO)C(=O)Cc2cc(NC(=O)Nc3cccc4ccccc34)ccc2O[C@H]1CN(C)C(=O)Nc1ccccc1 | inactive |
| COC(=O)CCc1ccc(OC)cc1O | inactive |
| C[C@@H]1CCCCO[C@H](CN(C)Cc2ccc(C(F)(F)F)cc2)[C@H](C)CN([C@H](C)CO)C(=O)c2cc(NS(=O)(=O)c3cccs3)ccc2O1 | inactive |
| Cc1ccc(-c2ccc3c(c2)O[C@H](CN(C)C(=O)Nc2ccc(C(F)(F)F)cc2)[C@H](C)CN([C@H](C)CO)S3(=O)=O)cc1 | inactive |
| Cc1ccc(S(=O)(=O)Nc2ccc3c(c2)C(=O)N([C@H](C)CO)C[C@H](C)[C@@H](CN(C)C(=O)Nc2c(C)noc2C)OCCCC[C@H](C)O3)cc1 | inactive |
| C[C@@H]1CCCCO[C@H](CN(C)Cc2ccc3c(c2)OCO3)[C@H](C)CN([C@@H](C)CO)C(=O)c2cc(NC(=O)Nc3cccc4ccccc34)ccc2O1 | active |
| C[C@H](CO)N1C[C@H](C)[C@@H](CN(C)Cc2ccc(C(F)(F)F)cc2)OCCCC[C@H](C)Oc2ccc(NC(=O)Cc3ccccc3)cc2C1=O | active |

| SMILES | cytotoxicity call |
| --- | --- |
| C[C@@H]1CN([C@@H](C)CO)C(=O)c2cc(NC(=O)c3ccccc3)ccc2O[C@@H](C)CCCCO[C@H]1CN(C)S(=O)(=O)c1cccs1 | inactive |
| Cc1noc(C)c1NC(=O)Nc1cccc2c1O[C@@H](CN(C)C(=O)NC(C)C)[C@H](C)CN([C@H](C)CO)C2=O | inactive |
| C[C@@H]1CN([C@@H](C)CO)C(=O)c2cc(NS(=O)(=O)c3ccccc3)ccc2O[C@H]1CN(C)Cc1ccc(Oc2ccccc2)cc1 | inactive |
| C[C@@H]1CCCCO[C@H](CN(C)S(=O)(=O)c2ccc(F)cc2)[C@@H](C)CN([C@H](C)CO)C(=O)c2cc(NC(=O)Nc3ccc(C(F)(F)F)cc3)ccc2O1 | inactive |
| Cc1ccc2oc(=O)cc(Cl)c2c1 | inactive |
| C[C@H]1CN([C@@H](C)CO)C(=O)c2cc(NC(=O)CCCN(C)C)ccc2O[C@@H]1CN(C)Cc1ccc(Oc2ccccc2)cc1 | inactive |
| C[C@H]1CN([C@@H](C)CO)S(=O)(=O)c2ccc(C#Cc3ccncc3)cc2O[C@@H]1CN(C)C(=O)Nc1ccc2c(c1)OCO2 | inactive |
| C[C@@H]1CN([C@@H](C)CO)C(=O)c2ccccc2-c2ccccc2CO[C@H]1CN(C)S(=O)(=O)c1ccc(C(F)(F)F)cc1 | inactive |
| CCCNC(=O)C[C@@H]1CC[C@H]2[C@H](COc3ccc(NS(=O)(=O)c4ccccc4C)cc3C(=O)N2C)O1 | inactive |
| CC(C)(C(=O)O)c1ccc(C(O)CCCN2CCC(C(O)(c3ccccc3)c3ccccc3)CC2)cc1.Cl (stereo unspecified) | inactive |
| COc1ccc(S(=O)(=O)Nc2ccc3c(c2)CC(=O)N([C@H](C)CO)C[C@@H](C)[C@@H](CN(C)Cc2ccc(-c4ccccc4)cc2)O3)cc1 | active |
| C[C@@H]1CN([C@@H](C)CO)C(=O)c2cccc(NC(=O)Nc3ccc(C(F)(F)F)cc3)c2O[C@H]1CN(C)Cc1ccc(Oc2ccccc2)cc1 | active |
| CCCCC[C@H]1C[C@H]1C[C@H]1C[C@H]1CCCCCCCC(=O)O | inactive |
| C[C@@H]1CN([C@@H](C)CO)C(=O)c2cccc(NC(=O)Nc3ccc(C(F)(F)F)cc3)c2O[C@@H]1CN(C)Cc1ccc(Cl)c(Cl)c1 | active |
| C[C@H](CO)N1C[C@H](C)[C@H](CN(C)C(=O)C2CCCCC2)OCCCC[C@H](C)Oc2ccc(NS(=O)(=O)c3ccc(Cl)cc3)cc2C1=O | inactive |
| C[C@H]1CN([C@@H](C)CO)C(=O)Cc2cc(NC(=O)Nc3ccc4c(c3)OCO4)ccc2O[C@@H]1CN(C)Cc1ccc(C(F)(F)F)cc1 | inactive |
| C=CCOC(=O)[C@H]1[C@@H]2C(=O)O[C@@H](c3ccccc3)[C@@H](c3ccccc3)N2[C@@H](c2ccc(OCCOC(=O)NCCCCCC(=O)NO)cc2)[C@@]12C(=O)Nc1ccccc12 | inactive |
| Cc1ccc(S(=O)(=O)Nc2ccc3c(c2)C(=O)N([C@H](C)CO)C[C@@H](C)[C@H](CN(C)S(=O)(=O)c2ccc(Cl)cc2)OCCCC[C@@H](C)O3)cc1 | inactive |
| C[C@H]1CN([C@@H](C)CO)C(=O)c2cccc(NC(=O)Nc3ccc(C(F)(F)F)cc3)c2O[C@H]1CN(C)CC1CCCCC1 | inactive |
| C=CCC[C@H](Cc1ccc(F)cc1)C(=O)OC[C@H](Cc1c[nH]c2ccccc12)NC(=O)[C@H](CC=C)CC(=O)N(CCO)Cc1ccccc1 | inactive |
| C[C@H]1CN([C@@H](C)CO)C(=O)c2cc(Br)cnc2O[C@H]1CN(C)Cc1ccccc1C(=O)O | inactive |
| Cc1sc2[nH]cnc(=S)c2c1C | inactive |

| SMILES | cytotoxicity call |
| --- | --- |
| CCC(=O)Nc1ccc(Cl)cc1 | inactive |
| C[C@H]1CN([C@@H](C)CO)C(=O)c2cc(NC(=O)Nc3ccc(C(F)(F)F)cc3)ccc2O[C@H]1CN(C)C(=O)Nc1ccc2c(c1)OCO2 | inactive |
| C[C@H](CO)N1C[C@H](C)[C@@H](CN(C)S(=O)(=O)c2cccs2)Oc2ccc(NS(C)(=O)=O)cc2C1=O | inactive |
| O=C(C[C@@H]1CC[C@H]2[C@@H](COC[C@@H](O)CN2C(=O)Nc2cccc(F)c2)O1)NCCCN1CCOCC1 | inactive |
| C[C@H](CO)N1C[C@H](C)[C@@H](CN(C)C(=O)C2CCCCC2)OCCCC[C@H](C)Oc2ccc(NS(=O)(=O)c3cccs3)cc2C1=O | inactive |
| C[C@@H]1CN([C@@H](C)CO)C(=O)c2cc(NC(=O)Nc3ccc4c(c3)OCO4)ccc2O[C@@H](C)CCCCO[C@@H]1CN(C)Cc1ccc(C(=O)O)cc1 | inactive |
| C[C@@H]1CN([C@H](C)CO)C(=O)Cc2cc(NC(=O)Nc3ccc(C(F)(F)F)cc3)ccc2O[C@@H]1CN(C)Cc1ccc(Oc2ccccc2)cc1 | active |
| C[C@H]1CN([C@@H](C)CO)C(=O)c2cc(NS(=O)(=O)c3ccccc3)ccc2O[C@H]1CN(C)Cc1ccc(-c2ccccc2)cc1 | inactive |
| C[C@@H]1CN([C@@H](C)CO)C(=O)c2cccc(NC(=O)Nc3cccc4ccccc34)c2O[C@H]1CN(C)C(=O)Nc1ccccc1 | active |
| COc1cccc(CNC(=O)c2cc3c(c(-c4cccc(-c5ccc(C#N)cc5)c4)n2)[C@@H](CCO)N([S@](=O)C(C)(C)C)C3)c1 | active |
| Cc1cnc(Nc2ccc(F)cc2Cl)nc1-c1c[nH]c(C(=O)N[C@H](CO)c2cccc(Cl)c2)c1 | active |
| C[C@@H]1CN([C@H](C)CO)C(=O)c2c(c3ccccc3n2C)-c2ccccc2CO[C@H]1CN(C)C(=O)Nc1cccc(C(F)(F)F)c1 | inactive |
| Cc1ccc(S(=O)(=O)Nc2ccc3c(c2)C(=O)N([C@@H](C)CO)C[C@H](C)[C@@H](CN(C)C(=O)Nc2cccc4ccccc24)OCCCC[C@@H](C)O3)cc1 | inactive |
| C[C@H]1[C@H]([Si](C)(C)F)[C@@H](CC(=O)N2Cc3ccccc3C[C@H]2CO)O[C@]12C(=O)N(c1ccccc1)c1ccccc12 | inactive |
| Cc1ccc(S(=O)(=O)Nc2ccc3c(c2)CC(=O)N([C@H](C)CO)C[C@H](C)[C@H](CN(C)Cc2ccc(Oc4ccccc4)cc2)O3)cc1 | inactive |
| Cc1noc(C)c1NC(=O)N(C)C[C@H]1Oc2ccc(NC(=O)Nc3cccc4ccccc34)cc2C(=O)N([C@@H](C)CO)C[C@H]1C | inactive |
| C[C@@H]1CN([C@@H](C)CO)C(=O)c2cccc(NC(=O)C3CCOCC3)c2O[C@H]1CN(C)Cc1ccncc1 | inactive |
| O=C(C[C@H]1CC[C@@H]2[C@H](COC[C@H](O)CN2C(=O)c2ccccc2)O1)NCCCN1CCOCC1 | inactive |
| COC12C(COC(N)=O)C3=C(C(=O)C(C)=C(N)C3=O)N1CC1NC12 (stereo unspecified) | inactive |
| COc1ccc(CN(C)C[C@H]2Oc3ccc(NC(=O)Nc4ccc(C(F)(F)F)cc4)cc3CC(=O)N([C@H](C)CO)C[C@H]2C)cc1 | active |
| C[C@@H]1CN([C@@H](C)CO)C(=O)Cc2cc(NS(C)(=O)=O)ccc2O[C@@H]1CN(C)C(=O)Nc1ccc2c(c1)OCO2 | inactive |
| C[C@H]1CN([C@@H](C)CO)C(=O)Cc2cc(NC(=O)Nc3cccc4ccccc34)ccc2O[C@@H]1CN(C)C(=O)Nc1ccccc1 | inactive |
